From the supplement of paper PMC12494721 come the findings set out here.

Structures can show the parent of a compound that is named as a salt.

Common to all, as to conditions: incubation time: 27 h, anaerobic, 37 °C
For assay [1], the system named is Clostridium sporogenes DSM 1664. Nature of the assay: growth (OD595) fold change vs plate DMSO controls (fold change (ratio)); higher = more growth. A digest of the protocol:
(§1)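 Anaerobic 27 h, 37 °C mGAM 96-well cultures were shaken, then read for absorbance at 595 nm. Values were blank-subtracted and corrected for compound background using 20 µM compound solutions in water. A calibration factor of 5 converted them to OD. Growth is the fold change versus the median of plate DMSO controls. Fold changes above 1.5 were set to NA, and values are the mean of 2 biological replicates.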

For assay [2], the system named is Escherichia coli IAI1. The description is as above. The gist of the method: as §1
The subject of assay [3] is Klebsiella aerogenes DSM 30053. The description is as above. A digest of the protocol:
as §1

For assay [4], the system named is Ruminococcus gnavus DSM 108212. Described as above. The gist of the method: as §1
The test system of assay [5] is Klebsiella aerogenes DSM 30053. Kind of assay: fold change of Histamine concentration vs plate DMSO controls (fold change (ratio)); higher = more amine produced, active = hit call of the paper (significant change in both replicates, either direction). The gist of the method: (§2)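 Anaerobic mGAM cultures of four gut bacterial strains were grown at 37 °C for 27 h in 80 µL wells, starting at OD 0.1 before 1:1 dilution. Compounds were at 20 µM final (sweeteners 50 µM). Whole cultures were extracted with cold acetonitrile/methanol containing 0.1% formic acid and centrifuged. Amines were quantified by LC–triple-quadrupole MS (dynamic MRM) against external calibration curves and drift-corrected within batch. Each value is the fold change versus plate DMSO controls, averaged over 2 biological replicates.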

Assay [6] concerns Clostridium sporogenes DSM 1664. Kind of assay: fold change of Tryptamine concentration vs plate DMSO controls (fold change (ratio)); higher = more amine produced, active = hit call of the paper (significant change in both replicates, either direction). A digest of the protocol: as §2
In assay [7] the test system is Ruminococcus gnavus DSM 108212. The description is as above. The gist of the method: as §2
In assay [8] the test system is Escherichia coli IAI1. Kind of assay: fold change of Putrescine concentration vs plate DMSO controls (fold change (ratio)); higher = more amine produced, active = hit call of the paper (significant change in both replicates, either direction). A digest of the protocol:
as §2

Assay [9] concerns Klebsiella aerogenes DSM 30053. The description is as above. A digest of the protocol: as §2
Assay [10] concerns Escherichia coli IAI1. Kind of assay: fold change of Cadaverine concentration vs plate DMSO controls (fold change (ratio)); higher = more amine produced, active = hit call of the paper (significant change in both replicates, either direction). A digest of the protocol: as §2
For assay [11], the system named is Klebsiella aerogenes DSM 30053. The description is as above. The gist of the method:
as §2

The subject of assay [12] is Ruminococcus gnavus DSM 108212. Nature of the assay: fold change of 2-Phenylethylamine concentration vs plate DMSO controls (fold change (ratio)); higher = more amine produced, active = hit call of the paper (significant change in both replicates, either direction). A digest of the protocol: as §2

Turning to `CC(C(=O)O)c1cccc(C(=O)c2ccccc2)c1` (configuration not stated) [Ketoprofen] (20 µM), the growth in [1] was determined as 0.99; in [2], 1.04; in assay [3], 0.993; in assay [4], 0.957. In [5], the “fold change of Histamine concentration” value was 1.03 (inactive). The “fold change of Tryptamine concentration” value in [6] is 0.984 (inactive); in assay [7], 1.06 (inactive). In addition, the results for the “fold change of Putrescine concentration” value in assay [8] and in assay [9] were 1.1 (inactive) and 1.01 (inactive), respectively. The “fold change of Cadaverine concentration” value in assay [10] was 1.02 (inactive); in assay [11], 0.995 (inactive). In addition, the “fold change of 2-Phenylethylamine concentration” value in [12] was 1.12 (inactive).

Take `O=c1[nH]c(=O)n([C@H]2C[C@H](O)[C@@H](CO)O2)cc1/C=C/Br` [Brivudine] (20 µM): the growth in assay [1] is 1.08; in [2], 1.06; in assay [3], 1.02; in [4] it was 1.06. Moreover, the “fold change of Histamine concentration” value in [5] was 0.978 (inactive). The “fold change of Tryptamine concentration” value in assay [6] is 1.03 (inactive); in assay [7], 1.04 (inactive). Moreover, the entries for the “fold change of Putrescine concentration” value in assay [8] and in [9] were 0.968 (inactive) and 1 (inactive), respectively. The “fold change of Cadaverine concentration” value in [10] was 0.982 (inactive); in assay [11], 1 (inactive). Further, in assay [12], the “fold change of 2-Phenylethylamine concentration” value was 1.08 (inactive).

Regarding `CN(C)C(=N)NC(=N)N` [Metformin hydrochloride] (20 µM), the growth is 0.988 in assay [1], 1.02 in [2], 0.989 in [3] and 1.26 in assay [4]. Also, the “fold change of Histamine concentration” value in assay [5] was 0.96 (inactive). The “fold change of Tryptamine concentration” value is 1 (inactive) in [6] and 1.06 (inactive) in assay [7]. For the same compound, the figures for the “fold change of Putrescine concentration” value in assay [8] and in assay [9] were 1.03 (inactive) and 0.96 (inactive), respectively. Moreover, the “fold change of Cadaverine concentration” value in assay [10] was 0.962 (inactive); in assay [11] it was 1.02 (inactive). Also, the “fold change of 2-Phenylethylamine concentration” value in assay [12] is 1.08 (inactive).

With `Cn1cc(C(=O)[C@@H]2CCc3[nH]cnc3C2)c2ccccc21` [Ramosetron hydrochloride] (20 µM), the growth in assay [1] turned out to be 0.928; in assay [2], 0.966; in [3] it was 1; in assay [4] it was 0.964. Moreover, the “fold change of Histamine concentration” value in assay [5] is 0.964 (inactive). The “fold change of Tryptamine concentration” value in [6] is 1.02 (inactive); in [7] it was 1 (inactive). The figures for the “fold change of Putrescine concentration” value in assay [8] and in assay [9] were 0.969 (inactive) and 1.01 (inactive), respectively. For the same compound, the figures for the “fold change of Cadaverine concentration” value in assay [10] and in assay [11] were 1.11 (inactive) and 0.997 (inactive), respectively. The “fold change of 2-Phenylethylamine concentration” value in assay [12] is 1.04 (inactive).

For `COC(=O)Nc1nc2cc(C(=O)c3ccccc3)ccc2[nH]1` [Mebendazole] (20 µM), the growth turned out to be 1.04 in assay [1], 1 in assay [2], 1.11 in assay [3] and 0.629 in [4]. Further, in [5], the “fold change of Histamine concentration” value was 0.962 (inactive). Besides, the results for the “fold change of Tryptamine concentration” value in [6] and in assay [7] were 0.982 (inactive) and 1.01 (inactive), respectively. The “fold change of Putrescine concentration” value in [8] was 1.03 (inactive); in assay [9] it was 0.987 (inactive). Further, the figures for the “fold change of Cadaverine concentration” value in [10] and in assay [11] were 0.998 (inactive) and 1 (inactive), respectively. Besides, in assay [12], the “fold change of 2-Phenylethylamine concentration” value is 1.03 (inactive).

As for `CNCCCN1c2ccccc2CCc2ccccc21` [Desipramine hydrochloride] (20 µM), the growth in [1] came to 0.96; in assay [2] it was 1.09; in [3], 0.971; in [4], 1.12. In assay [5], the “fold change of Histamine concentration” value is 1.06 (inactive). The “fold change of Tryptamine concentration” value in [6] was 0.982 (inactive); in assay [7], 0.946 (inactive). In addition, the “fold change of Putrescine concentration” value in assay [8] and in assay [9] was 1.01 (inactive) in each case. Besides, the “fold change of Cadaverine concentration” value in assay [10] is 1.56 (inactive); in assay [11] it was 0.987 (inactive). Further, in [12], the “fold change of 2-Phenylethylamine concentration” value was 0.934 (inactive).
